We go through 15 compounds from PubChem BioAssay (NCI).

Molecules are shown by their SMILES. This is part of a sample that, as a whole, favours compounds with a hit. Of some 83,000 tested, about 20% had one in any assay.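 Interpretation: 100, growth as untreated; towards 0, rising growth inhibition; 0, no net growth; 0 to -100, cell death. Compounds scoring below 10 were considered active.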 A number with no mark means an inactive call. Active and inactive are the calls of the source.

Test systems include T-47D breast; BT-549 breast; MDA-MB-435 melanoma; SW-620 colon; MCF7 breast; HCT-116 colon; HCC-2998 colon; KM12 colon.
Assay in all cases: NCI-60 one-dose screen, 48 h (100 = growth as untreated, 0 = no growth, -100 = all killed)
What all share (settings): 10 µM

As for `CC(=O)N[C@H](C(=O)N[C@@H](CCCNC(=N)N)C(=O)N[C@@H](CCCCN)C(=O)N[C@@H](CCCNC(=N)N)C(=O)N[C@]1(C)CCC/C=C\CCC[C@@](C)(C(=O)N[C@@H](CC(C)C)C(=O)N[C@@H](CC(C)C)C(=O)N[C@@H](CCC(N)=O)C(=O)N[C@@H](CCC(=O)O)C(=O)N[C@@H](CCCNC(=N)N)C(=O)N[C@@H](CCC(=O)O)C(=O)N[C@@H](CC(C)C)C(=O)N[C@H](C(=O)N[C@@H](CCC(=O)O)C(N)=O)C(C)C)NC(=O)[C@H](CCCNC(=N)N)NC(=O)[C@H](CC(C)C)NC1=O)C(C)C`, the growth with T-47D breast is 92.4%; with BT-549 breast, 102%; in the test on MDA-MB-435 melanoma it was 110%; in the test on SW-620 colon, 113%; in the test with MCF7 breast, 102%; with HCT-116 colon it was 105%. For the same compound, the results for the growth in the test on HCC-2998 colon and with KM12 colon were 109% and 105%, respectively.

Consider `O=C1/C(=C/c2ccc3c(c2)OCO3)SC(=S)N1C1c2ccccc2Oc2ccccc21`, for which the growth is 104% with T-47D breast; 91.1% in the test with BT-549 breast; 96.5% in the test on MDA-MB-435 melanoma; 103% in the test on SW-620 colon; 91.6% in the test with MCF7 breast; 92.9% in the test with HCT-116 colon. For the same compound, the growth was 80.1% in the test on HCC-2998 colon and 96.6% in the test with KM12 colon.

Consider `COc1ccc(/C=C2\CCCC3=C2N=C2SC(C)=CN2C3c2ccc(OC)cc2)cc1` (stereo not drawn), for which the growth with T-47D breast is 108%; with BT-549 breast, 105%; with MDA-MB-435 melanoma, 90%; with SW-620 colon it was 99.6%; with MCF7 breast, 88.8%; with HCT-116 colon it was 93.4%. Moreover, the growth in the test with HCC-2998 colon was 111%; in the test with KM12 colon, 108%.

For `CC(C)N(CCOc1cccc(-c2nc3sccn3c2-c2ccnc(S(C)(=O)=O)n2)c1)C(C)C`, the growth in the test with T-47D breast was 88.3%; with BT-549 breast it was 128%; in the test on MDA-MB-435 melanoma, 86.1%; in the test with SW-620 colon, 67.1%; in the test with MCF7 breast, 54.4%; with HCT-116 colon, 44.9%. Further, the growth in the test on HCC-2998 colon was 95.9%; in the test with KM12 colon, 87.8%.

`O=C(N/N=C/c1ccc(Cl)cc1)c1ccccc1Nc1cccc(C(F)(F)F)c1`: the growth in the test with T-47D breast was 109%; with BT-549 breast, 60.2%; with MDA-MB-435 melanoma, 53%; with SW-620 colon, 79.6%; with MCF7 breast, 85.2%; with HCT-116 colon, 66.1%. The growth in the test with HCC-2998 colon was 103%.

Consider `COc1ccc2c(c1)C(=O)/C(=C/c1ccc([N+](=O)[O-])o1)O2`, for which the growth is -46.9% (active) with T-47D breast; -49.9% (active) in the test with BT-549 breast; -72.5% (active) with MDA-MB-435 melanoma; -60.4% (active) in the test with SW-620 colon; -18.7% (active) with MCF7 breast; -44.9% (active) in the test on HCT-116 colon. The growth is -78.5% (active) with HCC-2998 colon and -80.3% (active) in the test with KM12 colon.

Regarding `CC(=O)N[C@H](C(=O)N[C@@H](CCCNC(=N)N)C(=O)N[C@@H](CCCCN)C(=O)N[C@@H](CCCNC(=N)N)C(=O)N[C@]1(C)CCCCCC/C=C\CCC[C@@](C)(C(=O)N[C@@H](CCCNC(=N)N)C(=O)N[C@@H](CCC(=O)O)C(=O)N[C@@H](CC(C)C)C(=O)N[C@H](C(=O)N[C@@H](CCC(=O)O)C(N)=O)C(C)C)NC(=O)[C@H](CCC(N)=O)NC(=O)[C@H](CC(C)C)NC(=O)[C@H](CC(C)C)NC(=O)[C@H](CCCNC(=N)N)NC(=O)[C@H](CCCNC(=N)N)NC(=O)[C@H](CC(C)C)NC1=O)C(C)C`, the growth in the test with T-47D breast was -35.7% (active); in the test with BT-549 breast, -46% (active); in the test with MDA-MB-435 melanoma it was 7.66% (active); in the test on SW-620 colon it was 25.9%; with MCF7 breast, -41.7% (active); in the test with HCT-116 colon, 11.6%. Moreover, the growth is 24.8% with HCC-2998 colon and -16.9% (active) with KM12 colon.

As to `COc1ccc(/C=C2\CCCC3=C2NC(N)=NC3c2ccc(OC)c(OC)c2)cc1OC` (stereo not drawn), the growth in the test with T-47D breast is 78.6%; in the test on BT-549 breast it was 36.1%; in the test with MDA-MB-435 melanoma it was 30.8%; with SW-620 colon, 40.7%; in the test on MCF7 breast, 27.6%; with HCT-116 colon, 7.91% (active). In addition, the growth with HCC-2998 colon is 88%; with KM12 colon it was 32.1%.

With `COc1ccc(C(=O)COc2cccc(/C=C3\Cc4ccccc4C3=O)c2)cc1`, the growth with T-47D breast was 73.8%; in the test on BT-549 breast, 74.5%; in the test with MDA-MB-435 melanoma, 58.8%; with SW-620 colon, 89.5%; in the test on MCF7 breast, 65.9%; in the test on HCT-116 colon, 84.4%. Moreover, the growth with HCC-2998 colon was 92.9%.

In the case of `Cc1ccc(-n2c(C)nn3c(=O)c4c5c(sc4nc23)CN(C)CC5)cc1`, the growth with T-47D breast is 81.3%; in the test with BT-549 breast it was 97.6%; with MDA-MB-435 melanoma, 102%; in the test on SW-620 colon, 104%; with MCF7 breast, 92.3%; in the test with HCT-116 colon, 93.5%. Further, the results for the growth in the test on HCC-2998 colon and in the test with KM12 colon were 97.2% and 96%, respectively.

Regarding `COc1ccc(NC(=O)C2CC3C=CC2C3)c([N+](=O)[O-])c1` (stereo not drawn), the growth in the test with T-47D breast was 98.1%; in the test on BT-549 breast, 139%; in the test with MDA-MB-435 melanoma it was 102%; with SW-620 colon, 110%; in the test with MCF7 breast it was 101%; in the test with HCT-116 colon it was 120%. Also, the growth with HCC-2998 colon is 103%; with KM12 colon it was 105%.

Turning to `COc1ccc(-c2nn(-c3cccc(Cl)c3)cc2-c2nc(N)[nH]c(=O)c2C#N)cc1`, the growth with T-47D breast was 58.7%; with BT-549 breast, 64%; in the test with MDA-MB-435 melanoma, 2.16% (active); with SW-620 colon, 83.2%; with MCF7 breast, 51%; with HCT-116 colon it was 58%. Besides, the growth was 80.9% with HCC-2998 colon and 56% with KM12 colon.

For `Nc1cc(-c2ccncc2)c[nH]c1=O`, the growth was 114% with T-47D breast; 93.5% in the test with BT-549 breast; 115% in the test with MDA-MB-435 melanoma; 110% with SW-620 colon; 91% in the test with MCF7 breast; 97.1% with HCT-116 colon. For the same compound, the growth with HCC-2998 colon is 116%; with KM12 colon, 104%.

Turning to `CC(C)(C)OC(=O)N1CCc2c(sc3ncnc(N/N=C/c4ccccc4Br)c23)C1`, the growth with T-47D breast is 41.5%; in the test on BT-549 breast it was 92.3%; in the test with MDA-MB-435 melanoma, 77.9%; with SW-620 colon it was 55%; in the test with MCF7 breast it was -12% (active); with HCT-116 colon it was 41.6%. The growth was 92.3% in the test on HCC-2998 colon and 92.1% with KM12 colon.

Regarding `COc1ccc(C2CC(c3cccs3)=NN2c2ccc(S(N)(=O)=O)cc2)cc1` (stereo not drawn), the growth is 85.1% with T-47D breast; 99.7% with BT-549 breast; 82% with MDA-MB-435 melanoma; 100% in the test on SW-620 colon; 75% with MCF7 breast; 70.7% in the test on HCT-116 colon. Also, the growth is 92.5% with HCC-2998 colon and 91.5% in the test with KM12 colon.
